Unmarked numbers belong to inactive results. Inconclusive results are not listed. The source made the active and inactive calls. Calls follow the shape of the dose curve; as a rule, active = well fitted curve in the direction sought with a large enough effect; inconclusive = small, poorly fitted or top-dose-only effect, or another doubt; inactive = no such curve, though single readings can be large; an effect the other way counts as inactive or inconclusive.
Assay: Confirmation and Secondary Assay for Modulators of Hemoglobin Beta Chain Splicing at IVS2 654 locus (AID 910);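 also: HeLa cells stably carrying EGFP split by mutant beta-globin IVS2-654 intron; per-well total GFP intensity by laser scanning cytometry after 2-day treatment; % of control where 0% means no effect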
Settings: HeLa EGFP-654 splicing reporter, GFP fluorescence, 48 h; series mostly up to 46.1 µM; activation (splicing correction): at the top concentration
How it was run: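 Readout: per-well total peak green fluorescence (488 nm ex, 500–520 nm em) from objects 5–250 µm, reflecting correct splicing of an EGFP-654 reporter. Compounds were applied for 2 days at 37 °C to overnight-plated HeLa EGFP-654 cells; controls were DMSO and 500 nM IVS2-654 PNA.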

SMILES	activation (splicing correction)
CN(C)C(=O)C(CCN1CCC(O)(c2ccc(Cl)cc2)CC1)(c1ccccc1)c1ccccc1	1.8%
CC(COc1ccccc1)N(CCCl)Cc1ccccc1 (stereo not drawn)	4.88%
COC(=O)Nc1nc2ccc(C(=O)c3cccs3)cc2[nH]1	11.1%
OCCN1CCN(CCCN2c3ccccc3Sc3ccc(C(F)(F)F)cc32)CC1	-6.93%
CN(C)CCOC(c1ccccc1)c1ccccc1	6.46%

Assay: qHTS Assay for Identification of Small Molecule Agonists for Thrombopoietin (TPO) Signaling Pathway (AID 917); also: potency is read from the fitted curve at half-maximal effect; as to activity, positive = activation: % is scaled to controls: 0 for no effect and ±100 for the full control effect
Settings: TPO signaling pathway reporter cells, agonist qHTS, stimulated with TPO at its EC50; series mostly up to 38.5 µM; activity, positive = activation: at the top concentration
How it was run: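 Ba/F3 (mouse) + hTPO receptor + GpIIb-promoter luciferase; IL-3 withdrawn overnight; compound + 26 pM TPO (EC50), 24 hrs, 37 C, 5% CO2; Steadylite luminescence, 10 min RT.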

SMILES	activity, positive = activation	Potency
N[C@@H](Cc1c[nH]c2ccc(O)cc12)C(=O)O	-5.95%	–
COc1nc(C)nc(Cl)c1NC1=NCCN1	-8.27%	–
COc1ccc(C2CNC(=O)C2)cc1OC1CCCC1 (stereo not drawn)	-8.12%	–
CN1CCC(=C2c3ccccc3C=Cc3ccccc32)CC1	-28.6%	–
CC[N+](CC)(CC)CCOc1cccc(OCC[N+](CC)(CC)CC)c1OCC[N+](CC)(CC)CC	0.784%	–
NCCS(=O)(=O)O	0.976%	–
CN(Cc1cnc2nc(N)nc(N)c2n1)c1ccc(C(=O)N[C@@H](CCC(=O)O)C(=O)O)cc1	-23.5%	–
Nc1nc2c(ncn2COC(CO)CO)c(=O)[nH]1	-14.4%	–
NC(=O)OCC(COC(N)=O)c1ccccc1	-11.6%	–
CCOC(=O)Nc1ccc(NCc2ccc(F)cc2)nc1N	-23.3%	–
Cn1ccc2cc3c(cc21)CCN3C(=O)Nc1cccnc1	–	1 µM (active)
CCOC(=O)C(C)(C)Oc1ccc(Cl)cc1	-18.1%	–
C[C@](N)(Cc1ccc(O)c(O)c1)C(=O)O	-18.3%	–
Cc1cnc(C(=O)NCCc2ccc(S(=O)(=O)NC(=O)NC3CCCCC3)cc2)cn1	10.5%	–
CCOC(=O)c1ncn2c1CN(C)C(=O)c1cc(F)ccc1-2	-18.3%	–
Cc1cn([C@H]2C=C[C@@H](CO)O2)c(=O)[nH]c1=O	-8.03%	–
Nc1nnc(-c2cccc(Cl)c2Cl)c(N)n1	-11.2%	–

Assay: Cell Viability - LYMP2-001 (AID 921);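 also: cells exposed to compound for 24 h at 37 °C; 0% = DMSO only and full inhibition = tetraoctylammonium bromide control wells; nearly all actives have a fitted effect of over 70% in size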
Settings: LYMP2-001 lymphoblastoid cell viability; series mostly up to 92.2 µM; activity change, negative = cytotoxic: at the top concentration
How it was run: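 CellTiter-Glo luminescence (intracellular ATP) after 24 hr compound exposure at 37 C, 2500 lymphoblastoid cells/well in complete medium. AC50 fitted with standard Hill equation; tetraoctylammonium bromide positive control.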

SMILES	activity change, negative = cytotoxic	outcome
N[C@@H](Cc1c[nH]c2ccc(O)cc12)C(=O)O	-34%	–
NCCS(=O)(=O)O	1.72%	–
Cc1cn([C@H]2C[C@H](N=[N+]=[N-])[C@@H](CO)O2)c(=O)[nH]c1=O	2.61%	–
Cc1cn([C@H]2C=C[C@@H](CO)O2)c(=O)[nH]c1=O	–	inactive
O=c1[nH]cc(F)c(=O)[nH]1	-21.6%	–

Assay: Confirmation and Secondary Assay for Modulators of Hemoglobin Beta Chain Splicing at IVS2 705 locus (AID 930);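 also: HeLa cells stably expressing the EGFP-705 splicing reporter; GFP fluorescence per well restored by corrected splicing of the IVS2-705 intron in EGFP; % of control where 0% means no effect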
Settings: HeLa EGFP-705 splicing reporter, GFP fluorescence, 48 h; series mostly up to 46.1 µM; activation: at the top concentration
How it was run: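 HeLa EGFP-705 reporter; 500 cells/well, o/n 37C 5% CO2; cpd 2 d; 488 ex/500-520 em laser scan; total peak GFP intensity/well. Ref: 500 nM […] antisense PNA.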

SMILES	activation
CN(C)C(=O)C(CCN1CCC(O)(c2ccc(Cl)cc2)CC1)(c1ccccc1)c1ccccc1	1.02%
CC(COc1ccccc1)N(CCCl)Cc1ccccc1 (stereo not drawn)	-0.615%
COC(=O)Nc1nc2ccc(C(=O)c3cccs3)cc2[nH]1	2.95%
O=c1[nH]cc(F)c(=O)[nH]1	-0.5%
OCCN1CCN(CCCN2c3ccccc3Sc3ccc(C(F)(F)F)cc32)CC1	2.51%
CN(C)CCOC(c1ccccc1)c1ccccc1	1.23%
